This is an account of results in ChEMBL document CHEMBL1961873, “Compounds: GSK PKIS; Assays: Nanosyn kinase panel” (2012).

Test [1] deals with Tyrosine-protein kinase ABL1 (Homo sapiens), P00519 [T315I]. The settings on record: at 1 µM.
The subject of test [2] is Tyrosine-protein kinase ABL1 (Homo sapiens), P00519 [Y253F]. The settings on record: at 0.1 µM.
For test [3] the test system is unchanged. To be noted: at 1 µM.
Test [4] has as its target Tyrosine-protein kinase ABL1 (Homo sapiens) (UniProt P00519). The settings on record: at 0.1 µM.
For test [5] the target is unchanged. To be noted: at 1 µM.
The target in test [6] is ALK tyrosine kinase receptor (Homo sapiens) (UniProt Q9UM73). The settings on record: at 0.1 µM.
Test [7] shares this target. The settings on record: at 1 µM.
For test [8], the target named is Tyrosine-protein kinase ABL2 (Homo sapiens) (UniProt P42684). The settings on record: at 0.1 µM.
For test [9] the target is unchanged. To be noted: at 1 µM.
In test [10] the target is Tyrosine-protein kinase receptor UFO (Homo sapiens) (UniProt P30530). To be noted: at 0.1 µM.
Test [11] shares this target. To be noted: at 1 µM.
Test [12] deals with Tyrosine-protein kinase Blk (Homo sapiens) (UniProt P51451). To be noted: at 0.1 µM.
Test [13] has the same target. The settings on record: at 1 µM.
Test [14] addresses T1, Cytoplasmic tyrosine-protein kinase BMX (Homo sapiens) (UniProt P51813).
T1 sequence (whole entry): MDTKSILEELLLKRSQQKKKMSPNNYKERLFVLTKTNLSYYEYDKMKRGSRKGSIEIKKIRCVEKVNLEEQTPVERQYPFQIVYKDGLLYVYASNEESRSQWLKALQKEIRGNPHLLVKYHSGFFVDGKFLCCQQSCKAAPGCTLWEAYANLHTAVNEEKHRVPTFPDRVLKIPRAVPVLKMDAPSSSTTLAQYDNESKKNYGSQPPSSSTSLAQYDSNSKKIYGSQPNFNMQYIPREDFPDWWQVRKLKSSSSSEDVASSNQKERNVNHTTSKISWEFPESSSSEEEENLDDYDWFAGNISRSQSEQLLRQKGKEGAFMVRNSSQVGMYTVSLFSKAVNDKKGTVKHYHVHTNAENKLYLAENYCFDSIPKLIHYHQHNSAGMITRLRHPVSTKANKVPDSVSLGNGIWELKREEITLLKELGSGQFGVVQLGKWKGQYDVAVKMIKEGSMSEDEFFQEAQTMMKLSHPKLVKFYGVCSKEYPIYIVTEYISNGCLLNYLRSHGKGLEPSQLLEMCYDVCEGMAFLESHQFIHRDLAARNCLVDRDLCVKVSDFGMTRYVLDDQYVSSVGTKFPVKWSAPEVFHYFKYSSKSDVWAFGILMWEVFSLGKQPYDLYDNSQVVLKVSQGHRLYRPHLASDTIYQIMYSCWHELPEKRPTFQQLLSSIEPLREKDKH
To be noted: at 0.1 µM.

Test [15] concerns the target T1, Cytoplasmic tyrosine-protein kinase BMX (Homo sapiens). To be noted: at 1 µM.
The target in test [16] is Protein-tyrosine kinase 6 (Homo sapiens) (UniProt Q13882). The settings on record: at 0.1 µM.
For test [17] the target is unchanged. The settings on record: at 1 µM.
Test [18] has as its target Tyrosine-protein kinase BTK (Homo sapiens) (UniProt Q06187). To be noted: at 0.1 µM.
Test [19] has the same target. To be noted: at 1 µM.
Test [20] deals with Tyrosine-protein kinase CSK (Homo sapiens) (UniProt P41240). The settings on record: at 0.1 µM.
Sequence of Tyrosine-protein kinase CSK (Homo sapiens) (P41240 2-450 limits assumed): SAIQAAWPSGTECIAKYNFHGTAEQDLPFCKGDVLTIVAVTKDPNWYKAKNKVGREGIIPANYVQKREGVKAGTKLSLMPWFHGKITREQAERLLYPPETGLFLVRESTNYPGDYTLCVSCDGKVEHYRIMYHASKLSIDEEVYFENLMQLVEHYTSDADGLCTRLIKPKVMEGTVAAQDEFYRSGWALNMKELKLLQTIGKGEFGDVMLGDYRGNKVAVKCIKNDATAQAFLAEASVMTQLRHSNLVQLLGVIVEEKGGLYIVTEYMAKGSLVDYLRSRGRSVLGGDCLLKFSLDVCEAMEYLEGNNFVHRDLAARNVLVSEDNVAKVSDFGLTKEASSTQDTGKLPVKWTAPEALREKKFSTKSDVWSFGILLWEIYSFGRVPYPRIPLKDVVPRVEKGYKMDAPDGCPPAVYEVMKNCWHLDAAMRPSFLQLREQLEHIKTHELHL

Sequence of ALK tyrosine kinase receptor (Homo sapiens) (Q9UM73 19-1620 limits assumed): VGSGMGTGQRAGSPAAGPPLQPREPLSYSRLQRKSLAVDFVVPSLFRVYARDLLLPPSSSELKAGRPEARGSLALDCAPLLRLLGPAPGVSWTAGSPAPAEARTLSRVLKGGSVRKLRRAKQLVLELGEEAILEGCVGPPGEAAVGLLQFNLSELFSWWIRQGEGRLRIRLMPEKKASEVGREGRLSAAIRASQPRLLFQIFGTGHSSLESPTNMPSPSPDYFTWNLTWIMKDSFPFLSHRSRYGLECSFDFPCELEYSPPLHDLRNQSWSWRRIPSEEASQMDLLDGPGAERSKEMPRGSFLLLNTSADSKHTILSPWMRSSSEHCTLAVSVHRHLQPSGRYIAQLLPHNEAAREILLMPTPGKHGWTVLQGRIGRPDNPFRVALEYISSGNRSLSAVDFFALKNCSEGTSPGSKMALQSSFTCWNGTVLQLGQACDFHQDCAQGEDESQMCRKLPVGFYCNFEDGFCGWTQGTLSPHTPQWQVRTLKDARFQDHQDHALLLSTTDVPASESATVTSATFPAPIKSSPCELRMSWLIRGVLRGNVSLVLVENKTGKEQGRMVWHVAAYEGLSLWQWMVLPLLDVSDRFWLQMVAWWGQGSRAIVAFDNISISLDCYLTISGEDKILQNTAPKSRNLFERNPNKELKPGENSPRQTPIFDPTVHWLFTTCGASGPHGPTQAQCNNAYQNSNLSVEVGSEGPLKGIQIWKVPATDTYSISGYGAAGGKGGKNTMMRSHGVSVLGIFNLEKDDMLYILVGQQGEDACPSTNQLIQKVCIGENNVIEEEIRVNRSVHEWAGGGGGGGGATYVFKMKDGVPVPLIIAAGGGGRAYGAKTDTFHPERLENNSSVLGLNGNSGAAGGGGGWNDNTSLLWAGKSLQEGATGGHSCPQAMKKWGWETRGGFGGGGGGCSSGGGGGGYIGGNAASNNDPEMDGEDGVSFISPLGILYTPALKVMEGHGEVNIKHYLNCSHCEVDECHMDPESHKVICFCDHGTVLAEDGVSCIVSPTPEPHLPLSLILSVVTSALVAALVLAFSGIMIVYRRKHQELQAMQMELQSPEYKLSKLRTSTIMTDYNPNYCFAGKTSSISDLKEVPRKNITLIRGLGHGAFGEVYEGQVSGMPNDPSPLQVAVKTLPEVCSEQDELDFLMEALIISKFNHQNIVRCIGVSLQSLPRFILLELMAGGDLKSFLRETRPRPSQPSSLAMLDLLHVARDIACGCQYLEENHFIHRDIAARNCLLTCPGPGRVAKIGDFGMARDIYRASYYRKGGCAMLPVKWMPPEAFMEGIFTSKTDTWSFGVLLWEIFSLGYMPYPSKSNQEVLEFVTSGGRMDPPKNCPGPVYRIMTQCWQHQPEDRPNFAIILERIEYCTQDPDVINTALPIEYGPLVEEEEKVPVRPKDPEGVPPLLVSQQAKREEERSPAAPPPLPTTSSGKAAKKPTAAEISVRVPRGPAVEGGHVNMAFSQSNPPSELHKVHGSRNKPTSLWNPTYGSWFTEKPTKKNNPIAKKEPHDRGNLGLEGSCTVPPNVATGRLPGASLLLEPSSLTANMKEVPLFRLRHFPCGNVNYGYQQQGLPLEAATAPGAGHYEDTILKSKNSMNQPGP
Sequence of Tyrosine-protein kinase receptor UFO (Homo sapiens) (P30530 whole entry): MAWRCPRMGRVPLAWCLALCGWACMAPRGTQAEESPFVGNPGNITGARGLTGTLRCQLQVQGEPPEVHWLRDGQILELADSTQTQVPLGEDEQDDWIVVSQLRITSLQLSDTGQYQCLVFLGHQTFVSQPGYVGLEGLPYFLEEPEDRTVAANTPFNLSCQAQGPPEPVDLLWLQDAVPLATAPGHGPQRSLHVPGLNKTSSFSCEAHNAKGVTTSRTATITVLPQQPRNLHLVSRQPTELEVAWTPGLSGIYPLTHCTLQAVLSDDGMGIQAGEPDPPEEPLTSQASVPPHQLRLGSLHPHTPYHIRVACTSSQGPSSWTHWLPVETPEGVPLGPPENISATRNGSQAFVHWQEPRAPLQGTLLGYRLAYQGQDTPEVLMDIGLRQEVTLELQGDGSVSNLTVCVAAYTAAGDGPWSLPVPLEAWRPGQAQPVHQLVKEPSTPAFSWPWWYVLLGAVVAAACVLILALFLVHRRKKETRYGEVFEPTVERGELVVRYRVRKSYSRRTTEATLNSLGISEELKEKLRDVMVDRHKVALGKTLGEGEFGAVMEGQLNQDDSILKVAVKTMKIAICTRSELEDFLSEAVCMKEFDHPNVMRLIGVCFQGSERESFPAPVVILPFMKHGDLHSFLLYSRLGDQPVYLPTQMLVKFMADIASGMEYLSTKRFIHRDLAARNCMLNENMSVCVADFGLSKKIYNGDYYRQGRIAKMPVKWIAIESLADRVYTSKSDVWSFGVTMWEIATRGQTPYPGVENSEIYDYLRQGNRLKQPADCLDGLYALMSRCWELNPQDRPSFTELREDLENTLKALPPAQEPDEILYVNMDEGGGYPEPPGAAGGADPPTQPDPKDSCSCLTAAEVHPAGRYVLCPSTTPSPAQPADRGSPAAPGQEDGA
Sequence of Tyrosine-protein kinase BTK (Homo sapiens) (Q06187 whole entry): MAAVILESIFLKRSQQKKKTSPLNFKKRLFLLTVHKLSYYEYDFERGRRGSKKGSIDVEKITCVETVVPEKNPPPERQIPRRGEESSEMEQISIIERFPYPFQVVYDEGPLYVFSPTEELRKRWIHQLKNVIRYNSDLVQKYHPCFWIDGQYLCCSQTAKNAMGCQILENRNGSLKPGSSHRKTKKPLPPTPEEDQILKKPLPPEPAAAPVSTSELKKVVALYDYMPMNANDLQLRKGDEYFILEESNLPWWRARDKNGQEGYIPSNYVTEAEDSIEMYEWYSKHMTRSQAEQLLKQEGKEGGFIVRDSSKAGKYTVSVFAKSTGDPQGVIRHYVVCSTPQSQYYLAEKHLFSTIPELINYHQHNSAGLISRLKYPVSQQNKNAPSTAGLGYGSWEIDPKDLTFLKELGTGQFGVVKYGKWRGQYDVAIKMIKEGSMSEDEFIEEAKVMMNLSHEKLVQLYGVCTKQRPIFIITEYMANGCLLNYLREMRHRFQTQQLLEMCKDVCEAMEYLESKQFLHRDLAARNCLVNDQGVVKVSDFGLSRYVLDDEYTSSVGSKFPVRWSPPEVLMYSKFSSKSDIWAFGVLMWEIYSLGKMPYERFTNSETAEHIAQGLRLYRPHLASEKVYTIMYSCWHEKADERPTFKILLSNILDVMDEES
Sequence of Protein-tyrosine kinase 6 (Homo sapiens) (Q13882 whole entry, looked up): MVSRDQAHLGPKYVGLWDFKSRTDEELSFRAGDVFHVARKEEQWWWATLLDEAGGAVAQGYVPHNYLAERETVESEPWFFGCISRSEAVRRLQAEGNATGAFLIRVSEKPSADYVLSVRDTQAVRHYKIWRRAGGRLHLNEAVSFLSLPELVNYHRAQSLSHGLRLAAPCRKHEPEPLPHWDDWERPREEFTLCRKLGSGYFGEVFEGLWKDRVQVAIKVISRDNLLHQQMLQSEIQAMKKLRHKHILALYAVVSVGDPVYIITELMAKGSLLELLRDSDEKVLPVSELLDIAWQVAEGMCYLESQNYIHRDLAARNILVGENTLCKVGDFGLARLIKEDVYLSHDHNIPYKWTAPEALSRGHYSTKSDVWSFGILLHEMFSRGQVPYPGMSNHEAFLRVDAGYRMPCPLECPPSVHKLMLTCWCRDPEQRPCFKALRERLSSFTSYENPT
Sequence of Tyrosine-protein kinase Blk (Homo sapiens) (P51451 2-505 limits assumed): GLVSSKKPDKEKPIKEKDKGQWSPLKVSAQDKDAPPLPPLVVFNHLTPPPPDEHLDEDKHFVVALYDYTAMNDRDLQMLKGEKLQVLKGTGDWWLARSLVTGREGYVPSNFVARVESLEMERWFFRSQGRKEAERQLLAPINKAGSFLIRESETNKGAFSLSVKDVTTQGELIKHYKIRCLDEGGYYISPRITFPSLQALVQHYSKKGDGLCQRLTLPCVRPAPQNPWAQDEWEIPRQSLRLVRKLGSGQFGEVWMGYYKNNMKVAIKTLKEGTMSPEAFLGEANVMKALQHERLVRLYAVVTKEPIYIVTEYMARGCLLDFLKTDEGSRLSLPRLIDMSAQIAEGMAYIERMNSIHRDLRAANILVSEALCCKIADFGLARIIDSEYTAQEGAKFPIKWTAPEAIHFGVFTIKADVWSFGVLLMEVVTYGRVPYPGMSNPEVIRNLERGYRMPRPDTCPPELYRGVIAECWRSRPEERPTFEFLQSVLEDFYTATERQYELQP

What is called inhibition is the drop in the measured response relative to a control, in per cent. Regarding `[O-][S+]1CCN(Cc2ccc(-c3ccc4ncnc(Nc5ccc(OCc6ccccc6)c(F)c5)c4c3)o2)CC1`, the inhibition in test [1] was -1.37%; in [2], 2.33%; in test [3] it was -0.81%; in test [4], 1.83%; in [5], 5.78%; in test [6], 1.75%. Further, the inhibition in [7] was 4.79%; in test [8], 3.02%; in test [9], 3.87%; in test [10] it was -4.98%; in test [11] it was -2.42%; in test [12] it was 1.92%. Further, the inhibition in [13] was found to be 5.97%; in test [14], 4.65%; in [15], 5.88%; in [16] it was 0.34%; in test [17] it was 6.21%; in [18], 1.11%. The results for the inhibition in test [19] and in test [20] were 1.74% and 3.39%, respectively.
`CS(=O)(=O)CCN(CC#N)Cc1ccc(-c2ccc3ncnc(Nc4ccc(OCc5cccc(F)c5)c(Cl)c4)c3c2)o1`: the inhibition was -0.34% in test [1]; 2.36% in test [2]; 1.9% in test [3]; -2.3% in [4]; -2.95% in [5]; -2.83% in test [6]. Also, the inhibition in test [7] is -0.48%; in test [8], -2.62%; in test [9], -1.72%; in [10], -6.1%; in test [11], -5.07%; in [12], -2.59%. For the same molecule, the inhibition is -2.7% in [13]; 1.65% in test [14]; 3.9% in test [15]; 2.35% in test [16]; 4.81% in test [17]; -4.96% in test [18]. Also, the inhibition is -5.01% in test [19] and 3.24% in test [20].
As for `COc1cc2ncn(-c3cc(O[C@@H](C)c4ccccc4Cl)c(C(N)=O)s3)c2cc1OC`, the inhibition in test [1] was found to be 13.5%; in test [2] it was 6.04%; in test [3] it was 25.9%; in test [4], 7.09%; in [5], 28.4%; in test [6], 3.25%. Besides, the inhibition was 6.34% in test [7]; 3.24% in [8]; 11.4% in [9]; -8.48% in test [10]; -5.82% in test [11]; 11.1% in [12]. The inhibition in test [13] was 51.2%; in test [14], 2.71%; in test [15], 6.64%; in test [16], -0.13%; in [17], 7.91%; in test [18], -0.58%. The inhibition came to 1.4% in test [19] and 1.7% in [20].
Take `CS(=O)(=O)CCNCc1ccc(-c2ccc3ncnc(Nc4ccc(OCc5cccc(F)c5)c(C(F)(F)F)c4)c3c2)o1`: the inhibition in test [1] amounted to 4.21%; in [2], 4.9%; in [3], 2.89%; in test [4], 2.03%; in test [5], 2.75%; in test [6], 1.6%. The inhibition was 2.6% in test [7]; 4.19% in [8]; 4.05% in test [9]; -5.05% in [10]; -5.02% in test [11]; 2.7% in test [12]. Besides, the inhibition in [13] was determined as 3.9%; in test [14], 3.53%; in test [15], 3.77%; in [16], 4.08%; in test [17], 5.42%; in test [18], 0.73%. Also, the results for the inhibition in test [19] and in [20] were -0.77% and 2.85%, respectively.
On to `Cc1nn(C)c2cc(N(C)c3ccnc(Nc4cccc(S(N)(=O)=O)c4)n3)ccc12`, for which the inhibition in test [1] was 68.1%; in test [2], 45.3%; in test [3], 84.5%; in test [4] it was 28.3%; in [5], 74.9%; in [6], 3.45%. Besides, the inhibition in [7] is 19.2%; in test [8], 30.2%; in test [9], 74.4%; in [10], -2.86%; in test [11], -1.13%; in [12] it was 5.53%. In addition, the inhibition was 46.8% in [13]; 8.2% in test [14]; 35.1% in test [15]; 10.8% in test [16]; 52% in [17]; -0.96% in test [18]. Further, the values for the inhibition in [19] and in test [20] were 6.74% and 5.24%, respectively.
As for `COc1ccc(-c2nn3ncccc3c2-c2ccnc(Nc3ccc(Cl)c(C(F)(F)F)c3)n2)cc1`, the inhibition came to 4.57% in test [1]; 2.03% in [2]; 6.35% in test [3]; 2.26% in test [4]; 10.3% in test [5]; 1.83% in [6]. The inhibition was 2.05% in [7]; 2.64% in [8]; 9.44% in test [9]; -2.69% in test [10]; -2.97% in test [11]; 1.79% in test [12]. The inhibition in test [13] turned out to be 2.85%; in test [14] it was 2.75%; in [15] it was 2.33%; in test [16] it was 3.82%; in test [17], 4.81%; in test [18], 0.66%. The inhibition in [19] was 0.36%; in test [20], -0.37%.
Take `CCn1c(-c2nonc2N)nc2cncc(C(=O)N3CCNCC3)c21`: the inhibition in [1] worked out at 1.77%; in test [2], 2.95%; in [3], 5.17%; in test [4] it was 3.16%; in test [5], 3.28%; in [6] it was 3.59%. In addition, the inhibition in [7] is 5.18%; in test [8], 1.81%; in test [9], 4.42%; in test [10], -7.98%; in test [11], -9.66%; in test [12], 2.72%. Moreover, the inhibition is 4.31% in test [13]; 6.75% in test [14]; 8.89% in test [15]; 4.01% in test [16]; 5.31% in test [17]; -1.34% in test [18]. Besides, the results for the inhibition in [19] and in test [20] were 1.16% and 4.39%, respectively.
With `CCn1c(-c2nonc2N)nc2c(N3CCCC3)nccc21`, the inhibition in test [1] is 0.72%; in test [2], -1.15%; in [3], 2.07%; in [4] it was -1.74%; in [5], 0.66%; in [6], -1.38%. The inhibition in test [7] was -2.28%; in [8], 0.18%; in test [9], 7.36%; in [10], 0.14%; in [11] it was 4.04%; in [12], -1.15%. Besides, the inhibition was -2.43% in [13]; -2.04% in test [14]; -1.4% in [15]; -1.28% in [16]; -2.02% in test [17]; 0.03% in test [18]. The inhibition in test [19] was -1.53%; in [20], -7.4%.
In the case of `COc1cc2ncn(-c3cc(OCc4ccccc4C(F)(F)F)c(C(N)=O)s3)c2cc1OC`, the inhibition in test [1] came to 14%; in test [2] it was 5.48%; in test [3], 19.4%; in test [4], 2.17%; in test [5] it was 17.9%; in [6], 0.14%. In addition, the inhibition in [7] was 5.04%; in test [8], 2.15%; in [9], 13.2%; in test [10], -8.08%; in [11], -1.95%; in [12] it was 1.67%. Further, the inhibition in test [13] is 17.8%; in [14], 4.67%; in [15] it was 8.1%; in test [16] it was 3.25%; in test [17] it was 5.16%; in test [18], -3.7%. In addition, the figures for the inhibition in [19] and in [20] were -1.82% and 3.11%, respectively.
Turning to `COc1cc2c(cc1Nc1nc(N3CCc4ccccc43)c3cc[nH]c3n1)N(C(=O)CN(C)C)CC2`, the inhibition in test [1] is -1.44%; in [2] it was 1.21%; in [3], 3.71%; in test [4], 2.76%; in test [5], 7.27%; in test [6] it was 90%. Moreover, the inhibition in test [7] was 85.3%; in [8], 2.02%; in [9], 5.11%; in test [10], 3.85%; in test [11] it was 21.4%; in test [12], 0.59%. The inhibition is 4.28% in test [13]; -0.34% in test [14]; 4.16% in test [15]; 1.24% in test [16]; 0.03% in [17]; 1.01% in [18]. Also, the inhibition came out at 2.65% in [19] and 3.07% in test [20].
`CC1=C(C(=O)Nc2ccc3[nH]ncc3c2)C(c2ccc(F)cc2)NC(=O)N1` (stereo not given): the inhibition in test [1] came to 2.66%; in [2] it was 1.48%; in test [3] it was 5.27%; in test [4] it was 3.51%; in [5] it was 8.74%; in [6], 0.35%. For the same molecule, the inhibition in test [7] was 3.89%; in test [8] it was 2.2%; in test [9], 19.7%; in test [10] it was -2.41%; in test [11] it was -2.9%; in test [12], 0.5%. Further, the inhibition in [13] is 3.91%; in test [14], -3.23%; in [15] it was 1.24%; in [16], 1.78%; in test [17], 5.55%; in test [18] it was -0.15%. In addition, the inhibition in [19] is -1.83%; in test [20] it was 0.78%.
